# Measurements reported in PubChem BioAssay (NCI).
# The panel holds about 83,000 compounds, 20% with a hit somewhere; the sample as a whole holds those more often.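 Plates (96-well) were seeded with cells, treated with compound at one concentration, and incubated for 48 hours before percent growth was determined.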 A number with no mark means an inactive call. The source made the active and inactive calls. The calls were made as follows: active = growth percent below 10; inactive = the rest.
# System: IGROV1 ovarian
# Assay: NCI-60 one-dose screen, 48 h (100 = growth as untreated, 0 = no growth, -100 = all killed)
# Settings: 10 µM
row,SMILES,growth
1,N#C/C(=C/c1cc([N+](=O)[O-])ccc1Cl)C(N)=O,69.9%
2,CCCCCCCCCCCC(=O)NCCCN(C)C,92%
3,CCc1nn2c(-c3cc(OC)c(OC)c(OC)c3)c(-c3cc(OC)c(OC)c(OC)c3)nc2s1,88.8%
4,CCN1CCN(c2nc(NNC(=O)c3cccc(OC)c3)nc(N3CCN(C(c4ccccc4)c4ccccc4)CC3)n2)CC1,58.5%
5,CCCCOCCOCCOCc1cc2c(cc1Br)OCO2,89.6%
6,CCCCCCCCCCCCCC[n+]1ccccc1,-60.4% (active)
7,Clc1cc(Cl)c(OCCCCCCN2CCNCC2)c(Cl)c1,46.6%
8,COc1ccc(NC(=O)c2sc3nc4c(cc3c2N)C(O)CCC4)cc1 (stereo not given),106%
9,Cc1cc(C(C)(C)CC(C)(C)C)ccc1OCCOCC[N+](C)(C)Cc1ccccc1,-76.8% (active)
10,CCCCCC(=O)N1c2ccccc2NC2=C(C(=O)CC(c3ccc(OC)c(OC)c3)C2)C1c1ccc(C(F)(F)F)cc1 (stereo not given),63%
11,COc1cc(C2C(C#N)=C(c3c[nH]c4ccccc34)Nc3nc(N)[nH]c(=O)c32)cc(OC)c1OC (stereo not given),80.3%
12,COc1ccc(-c2nc(-c3nc4ccc(C)cc4[nH]3)c3ccccn23)cc1,36.5%
13,COCCOC(=O)NC(=O)Nc1ccc(/C(=N/O)c2ccc(Cl)cc2)cc1,30.9%
14,CCN(CCCNC(=O)Cc1cc(=O)oc2cc(N(C)C)ccc12)CCNc1ccnc2cc(Cl)ccc12,94%
15,CC(C)c1ncc(CO)n1Cc1c(Cl)cccc1Cl,100%
